Rows were chosen to be rich in hits. Some 3.6% of all compounds tested hit in one or more screens of this group.
IMPase Li inh = qHTS Assay for Identifying the Cell-Membrane Permeable IMPase Inhibitors: Potentiation with Lithium; Potency, µM (top dose mostly 59.4 µM), for inactives: top-dose activity, negative = IMPase inhibition, hits mostly inhibitors; CHO-M1 cells, IP1 TR-FRET (IP-One), carbachol + lithium; 0.35% of 210,000 active; AID 1457, 2008;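 also: IP1 builds up when IMPase is blocked and the TR-FRET signal falls; plate controls were basal vehicle for no effect and high inhibitor control for full effect; nearly all actives have a fitted effect of over 50% in size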
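IP1 accumulation measured by competitive TR-FRET in lysed CHO-M1 cells after 30 min compound exposure at 37C, with a small lithium addition to potentiate weak responses. Hill-equation AC50 from ratio and donor-channel data.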
Epigenetic reg = Quantitative High-Throughput Screen for Regulators of Epigenetic Control; murine LDR cells, GFP reporter derepression, 30 h; Potency, µM (doses to about 53.9 µM), for the others: at the highest dose GFP activation, most hits filed as activators; AID 1865, 2009; 0.2% of 280,000 active; also: % of control where 0% means no effect; nearly all actives have a fitted effect of over 60% in size
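In this reporter-derepression format, murine cells bearing a silenced integrated CMV-GFP locus incubate with test compound (30 h, 37 C), then are washed and imaged; fluorescent objects of 20–120 um count as induced cells.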
JMJD2E inh = qHTS Assay for Inhibitors of Human Jumonji Domain Containing 2E (JMJD2E); JMJD2E catalytic domain, FDH-coupled NADH fluorescence (FDH is formaldehyde dehydrogenase); AID 2147, 2009; Potency, µM (series often up to 57.1 µM), inactives show at the highest dose activity change, negative = inhibition, actives largely listed as inhibitors; 1.6% of 230,000 active; active = well fitted inhibition curve with a large enough effect, not every such curve was filed as active; inconclusive = small, poorly fitted or top-dose-only effect, or another doubt; inactive = no such curve, though single readings can be large or run the other way;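 also: 0% = wells with enzyme and -100% = buffer wells without enzyme; nearly all actives have a fitted effect of over 50% in size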
Target sequence (B2RXH2 1-337 limits assumed): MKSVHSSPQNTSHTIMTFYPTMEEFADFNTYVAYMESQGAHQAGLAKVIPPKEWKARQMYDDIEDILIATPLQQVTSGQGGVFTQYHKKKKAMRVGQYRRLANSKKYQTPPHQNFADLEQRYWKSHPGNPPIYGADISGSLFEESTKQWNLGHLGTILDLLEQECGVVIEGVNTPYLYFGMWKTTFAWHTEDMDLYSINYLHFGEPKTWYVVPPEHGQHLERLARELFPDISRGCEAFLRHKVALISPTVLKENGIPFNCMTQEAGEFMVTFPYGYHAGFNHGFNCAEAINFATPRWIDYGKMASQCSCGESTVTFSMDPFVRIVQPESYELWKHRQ
Sfp inh = qHTS Assay for Inhibitors of Bacillus subtilis Sfp phosphopantetheinyl transferase (PPTase) | Potency, µM, for inactives: largest response in the series, negative = inhibition, hits mostly inhibitors | 3.5% of 310,000 active | AID 1490, 2009 | 4'-phosphopantetheinyl transferase ffp (Bacillus subtilis), Q9F4F7 | Biochemical Sfp PPTase activity, qHTS;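 also: the enzyme is Sfp with the accession as filed and its product quenches rhodamine fluorescence; 0% = enzyme reaction without inhibitor and -100% = no enzyme wells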
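With Hepes-Na pH 7.6 buffer containing 10 mM MgCl2, Sfp (15 nM) modified BHQ-2-YbbR (12.5 uM) using rhodamine-CoA (5 uM). Two reads 30 minutes apart at 525/598 nm yielded each well's rate.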
NPSR antag = qHTS Assay for Antagonists of the Neuropeptide S Receptor: cAMP Signal Transduction; Q6W5P4; CHO-NPSR cells, cAMP TR-FRET, antagonist mode; Potency, µM (series often up to 38.3 µM), without a hit: at the top dose activity change, negative = inhibition, actives largely listed as inhibitors; 1% of 220,000 active; AID 1461, 2008; also: % is scaled to controls: 0 for no effect and ±100 for the full control effect; nearly all actives have a fitted effect of over 50% in size
KAT2A inh = qHTS Assay for Inhibitors of GCN5L2; 0.21% of 390,000 active; GCN5L2 HAT assay, ThioGlo1 CoA-SH fluorescence; Potency, µM (titrated, usually from 58.9 µM), without a hit: at the highest dose activity change, negative = inhibition, hits mostly inhibitors; Histone acetyltransferase KAT2A (Homo sapiens), Q92830; AID 504327, 2011; also: % is scaled to controls: 0 for no effect and ±100 for the full control effect
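Preincubate 20nM GCN5L2 with compound 15 min, RT → add 50uM ThioGlo1 + 75uM H3(1-25) + 70uM acetyl-CoA → read fluorescence 0 and 20 min. Primary qHTS; fluorescent artifacts likely.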
Numbers without * were called inactive; ? = inconclusive; . = no result given; [ ] = remark or other dose. Unless noted, calls follow the shape of the dose curve; as a rule, active = well fitted curve in the direction sought with a large enough effect; inconclusive = small, poorly fitted or top-dose-only effect, or another doubt; inactive = no such curve, though single readings can be large; an effect the other way counts as inactive or inconclusive. Potency is read from the fitted curve at half-maximal effect.

SMILES | IMPase Li inh | Epigenetic reg | JMJD2E inh | Sfp inh | NPSR antag | KAT2A inh
Cc1cc(C)nc(NN2C(=O)C=CC2=O)n1 | . | . | . | 14µM* | . | 2%
CCOC(=O)c1c(N)n(-c2ccc(N)cc2)c2nc3ccccc3nc12 | -4% | -4% | 18µM* | -3% | -17% | -1%
CCC(=O)C(C(=O)OC)[C@H](CCc1ccccc1)NC(=O)OC (stereo partly specified) | 12% | -1% | -2% | 10% | . | .
Cc1cc(OCCOCCNCc2ccccc2)ccc1C(C)C | . | . | . | 79µM* | . | -8%
CCCCNS(=O)(=O)c1ccc2nc(-c3cccnc3)cc(C(=O)NCCCOCC)c2c1 | 11µM* | -1% | 0% | 13% | -11% | -20%
CC(=O)N1c2ccccc2C(=O)C1N1CCN(c2cc(Cl)ccc2C)CC1 (stereo unspecified) | . | -1% | . | . | . | -4%
COc1ccc2c(c1)CC/C(=C\C=C\c1ccccc1OC)C2=O | -1% | 1% | 2% | 25µM* | -10%[46.1 µM] | -8%
NS(=O)(=O)c1ccc(N/N=C/c2ccc(O)c(O)c2O)c([N+](=O)[O-])c1 | . | -1% | 2.8µM* | 4µM* | 15% | ?
COCc1cc(C)nc(OCC(=O)N/N=C/c2ccc(O)cc2)c1C#N | 0% | -3% | 6% | 1% | 2% | -1%
CO[C@H]1COC(=O)[C@@H](C)COC(=O)[C@@H](COCc2ccccc2)NC(=O)C/C=C\[C@H]1C | . | 5%[10.1 µM] | . | 7% | . | .
C[C@@H]1CC[C@H]2[C@H](C)C3[C@H](C[C@H]4[C@@H]5CC=C6C[C@@H](O)CC[C@@]6(C)[C@@H]5C[C@@H](O)[C@]34C)N2C1 (stereo partly specified) | 14% | . | . | . | . | .
Cc1ccc(CN2CCC(N3CC(C)OC(C)C3)CC2)cc1 (stereo unspecified) | . | . | . | -24% | . | 1%
CC1CCC(C(C)C)C(P(=O)(c2ccccc2)c2ccccc2)C1 (stereo unspecified) | . | . | . | 3% | . | -20%
Cc1ccc(S(=O)(=O)ON2C(=O)c3ccccc3C2=O)c(C)c1 | . | 19% | ? | 10µM* | -26%[46.1 µM] | -2%
N#Cc1nc(-c2cccs2)oc1N1CCOCC1 | 11µM* | 0% | -2% | 8% | -6%[46.1 µM] | -15%
CN(CCc1ccccn1)c1ccc2c(c1)C(=O)c1ccccc1-2 | 10% | . | . | . | . | .
CN(C)c1ncc2nc(-c3cc(F)cc(F)c3)c(=O)n(Cc3cccs3)c2n1 | 5.6µM* | . | . | -17% | . | -19%
O=C(/C=C/c1ccc(I)cc1)c1ccc(B(O)O)cc1 | . | . | . | 17% | . | -8%
C=CCc1cc(C)ccc1OCCOCCN1CCN(C)CC1 | . | . | . | 79µM* | . | -9%
COc1ccc2sc(C)[n+](C)c2c1 | 1% | 0% | 20µM* | 45µM* | 7% | -10%
O=C(CSc1ccccc1)NCc1ccc2c(c1)CCN2C(=O)c1ccc(F)cc1 | . | 0% | . | . | . | -7%
CN(C1CCS(=O)(=O)C1)S(=O)(=O)c1ccccc1 (stereo unspecified) | 7% | 0% | 0% | 11µM* | 0% | -7%
O=c1[nH]c(S)nc2sc3c(c12)CCCC3 | ? | 0% | ? | 45µM* | -14% | -20%
COc1ccc2[nH]c(C)cc(=O)c2c1 | -3% | -1% | -6% | 6% | 12%[46.1 µM] | -1%
O=C(CC1(O)C(=O)N(CCc2ccccc2)c2ccc(Br)cc21)c1ccccc1 (stereo unspecified) | . | 8% | . | . | . | -12%
COC(=O)c1ccc(C)c(NC(=O)CCc2ccc(OC)cc2)c1 | 9% | 2% | 0% | 89µM* | 3% | -3%
CCOc1ccc(NC(=O)CN(c2ccc(C)cc2)S(=O)(=O)c2cccs2)cc1 | . | 6% | . | . | . | 0%

Assay outcomes as filed in PubChem.
